# Measured values: the supplement of paper PMC3545927
# The list shows a part of the results. The true hit rate is not given.
# Molecular target: furin, P09958
# Experiment: furin cleavage Z-score vs untreated control; higher = more cleavage, active = 3.5 or more, inactive = 1 or less, 8 variable residues between constant flanks
# Summary of the method: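 Read counts from sequencing released DNA gave abundance for each bead-bound 8-mer peptide–cDNA fusion cut by purified furin over 7.5, 15 or 30 min. The cleavage Z-score compares log counts with furin-free reactions after lowess adjustment and median absolute deviation scaling.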
# 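Also: purified furin at 1:10 enzyme:substrate in 50 mM HEPES pH 7.5.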
# furin, P09958, sequence (P09958 whole entry): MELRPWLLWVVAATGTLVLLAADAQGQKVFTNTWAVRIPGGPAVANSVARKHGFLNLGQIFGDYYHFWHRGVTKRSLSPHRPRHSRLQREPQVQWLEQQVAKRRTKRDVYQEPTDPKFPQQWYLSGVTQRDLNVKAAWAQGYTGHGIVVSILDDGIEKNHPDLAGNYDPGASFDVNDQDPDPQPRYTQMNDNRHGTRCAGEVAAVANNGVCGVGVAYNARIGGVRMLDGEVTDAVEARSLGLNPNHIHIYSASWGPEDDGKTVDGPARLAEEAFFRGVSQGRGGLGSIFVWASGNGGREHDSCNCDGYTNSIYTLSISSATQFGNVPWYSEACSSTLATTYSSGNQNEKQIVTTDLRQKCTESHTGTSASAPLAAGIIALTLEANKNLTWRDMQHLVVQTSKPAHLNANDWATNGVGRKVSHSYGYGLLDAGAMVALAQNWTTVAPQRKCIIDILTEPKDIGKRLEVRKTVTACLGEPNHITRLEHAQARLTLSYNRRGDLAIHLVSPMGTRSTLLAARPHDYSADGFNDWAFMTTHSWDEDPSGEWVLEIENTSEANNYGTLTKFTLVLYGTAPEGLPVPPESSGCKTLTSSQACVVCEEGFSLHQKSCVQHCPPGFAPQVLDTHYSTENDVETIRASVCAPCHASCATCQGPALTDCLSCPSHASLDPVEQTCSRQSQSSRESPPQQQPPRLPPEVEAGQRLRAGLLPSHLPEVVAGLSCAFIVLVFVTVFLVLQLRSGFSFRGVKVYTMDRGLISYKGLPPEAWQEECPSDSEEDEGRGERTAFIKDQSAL
Sequence,furin cleavage Z-score (7.5 min),furin cleavage Z-score (15 min),furin cleavage Z-score (30 min)
CANPARVCRDAGNASASA [FS-278],6.13 (active),5.66 (active),4.1 (active)
CAGLGKVLIDAGNASASA [HC1082],-0.199 (inactive),-0.846 (inactive),-0.271 (inactive)
CATTPCSGWWAGNASASA [HC1908],-0.371 (inactive),-1.44 (inactive),0.0983 (inactive)
CAMEECSQHGAGNASASA [HC1776],-0.484 (inactive),0.542 (inactive),-0.44 (inactive)
CAEVPCHSPSAGNASASA [HC2377],-0.25 (inactive),-0.38 (inactive),1.09
CAEVFCHRPSAGNASASA [HC2347],-0.391 (inactive),-1 (inactive),0.51 (inactive)
CAHLQRQKRDAGNASASA [FS-440],6.68 (active),7.1 (active),5.53 (active)
CAILRRHKRDAGNASASA [FS-1214],10.7 (active),10.2 (active),7.94 (active)
CAPKRRQKRDAGNASASA [FS-1048],13.5 (active),14.7 (active),10 (active)
CAQHSVRKRDAGNASASA [FS-1150],11.7 (active),12.2 (active),10.4 (active)
CAILRRHVGPAGNASASA [HC1111],0.0974 (inactive),-0.838 (inactive),0.671 (inactive)
CAHWSVTKRDAGNASASA [FS-336],0.168 (inactive),0.304 (inactive),0.862 (inactive)
CAVVCCSNSYAGNASASA [HC2061],0.77 (inactive),-0.0199 (inactive),0.92 (inactive)
CALVPCHRPSAGNASASA [HC2305],0.746 (inactive),0.178 (inactive),0.32 (inactive)
CAEIVVCCSMAGNASASA [HC2124],0.157 (inactive),-0.897 (inactive),0.583 (inactive)
CAQCCDLDPQAGNASASA [HC1491],0.144 (inactive),0.912 (inactive),-0.252 (inactive)
CAMEECSQCLAGNASASA [HC1760],-0.273 (inactive),-0.494 (inactive),0.638 (inactive)
CAEVVFSTWVAGNASASA [HC126],1.73,-1.1 (inactive),-0.791 (inactive)
CATSSRNARNAGNASASA [FS-571],3.05,4.2 (active),5.2 (active)
CAGLRRRKRDAGNASASA [FS-930],12.2 (active),10.2 (active),8.8 (active)
CATDSRTNRDAGNASASA [FS-1422],-1.07 (inactive),-0.239 (inactive),1.78
CAISPRQKRDAGNASASA [FS-542],12.4 (active),12.3 (active),9.21 (active)
CATHRRQKRDAGNASASA [FS-1092],3.98 (active),2.56,2.3
CATSSEPAPSAGNASASA [HC1344],-0.191 (inactive),-1.38 (inactive),-0.0397 (inactive)
